Measured values: ChEMBL document CHEMBL4513149, “CO-ADD screening of MMV (CH) - MMV compounds” (2021)
Potency and affinity values are given separately.

These compounds were tested on Klebsiella pneumoniae. Conditions: Concentration 20 uM; ASSAY_TEST Inhibition of Bacterial Growth; detection method Absorption (OD600); MEDIA CAMHB; plate type 384well; NBS; CORNING #3640; time 18 hr.

**Q.** `Nc1ccc(C(=O)Nc2ccc(-c3nc4ccccc4o3)cc2)cc1` was tested. Which Inhibition did it give?
**A.** 7.66%

**Q.** For `Cc1ccc2oc(-c3cc(NC(=O)Cc4ccccc4)ccc3Cl)nc2c1`, which Inhibition is on record?
**A.** 6.29%

**Q.** With `CCc1nc2ccc(C(=O)NCc3ccc4c(c3)OCO4)cn2c1N(C)Cc1cccs1` as the compound, how does the Inhibition read?
**A.** 5.86%

**Q.** How did the Inhibition turn out when `N#CCN(CCCCN1CCN(c2ccc(F)cc2)CC1)C(=O)OCc1ccccc1` was run?
**A.** 11.82%

**Q.** How did the Inhibition turn out when `COc1cc(-c2cc(-c3ccc(S(C)(=O)=O)cc3)cnc2N)ccc1O` was run?
**A.** 7.56%

**Q.** Which Inhibition does the source give for `CCCCc1ccc(NC(=O)Nc2ccc(O[C@H]3CCCC[C@@H]3N(C)c3ccccc3)c(F)c2)cc1` here?
**A.** 12.88%

**Q.** With `CNC(=O)c1nn(C)c2c1C(C)(C)Cc1cnc(Nc3ccc(N4CCN(C)CC4)cc3)nc1-2` [MILCICLIB] as the compound, how does the Inhibition read?
**A.** -10.97%

**Q.** Which Inhibition does the source give for `COc1ccc(Cn2cnc3c(-c4ccco4)nc(Cl)nc32)cc1` here?
**A.** 18.21%

**Q.** How did the Inhibition turn out when `Cc1cc(NC(=O)c2ccc(S(=O)(=O)N(Cc3ccccc3)C(C)C)cc2)no1` was run?
**A.** 8.9%

**Q.** With `O=C1COCc2ccc(Br)cc2N1Cc1ccc(C(F)(F)F)cc1` as the compound, how does the Inhibition read?
**A.** 17.24%

**Q.** With `CCn1ncc2c(NC3CCOCC3)c(CNC(=O)c3ccnn3C)c(C)nc21` as the compound, how does the Inhibition read?
**A.** -4.12%

**Q.** Which Inhibition does the source give for `CN1CCN(c2nccc3nc(-c4ccc(F)c(F)c4)[nH]c23)CC1` here?
**A.** 17.85%

**Q.** Which Inhibition does the source give for `Cc1nc(-c2ccccn2)nc(NCCc2ccc(S(C)(=O)=O)cc2)c1Cl` here?
**A.** 10.15%

**Q.** How did the Inhibition turn out when `O=C(C1CCN(c2nnnn2-c2ccccc2)CC1)N1CCc2ccccc2C1` was run?
**A.** 12.73%

**Q.** How did the Inhibition turn out when `COc1cc2ncnc(NC3CCN(Cc4ccccc4)CC3)c2cc1OC` was run?
**A.** 10.11%

**Q.** For `CC(C)(C(=O)Nc1ccc(F)cc1)n1cc(-c2ccccc2F)cn1`, which Inhibition is on record?
**A.** 12.71%

**Q.** Which Inhibition does the source give for `Cc1cnc(N2CCN[C@@H](Cc3ccccc3)C2)nc1Oc1ccc(-n2ccnc2)cc1.Cl` here?
**A.** 8.14%

**Q.** `CC1=Nc2ccc(Cl)cc2C(O)(c2ccc(C)cc2)N1CCN1CCCCC1` (configuration not stated) was tested. Which Inhibition did it give?
**A.** 18.59%

**Q.** Which Inhibition does the source give for `COc1ccc(-c2nnc3ccc(-c4cccc(C(C)C)c4)cn23)cc1OC` here?
**A.** -10.87%

**Q.** Which Inhibition does the source give for `CN1CCN(c2cc(-c3ccc(F)cc3)nc(-c3ccncc3)n2)CC1` here?
**A.** 4.2%

**Q.** How did the Inhibition turn out when `Cc1cc(C)cc(COc2ccc3c(C)c(CCC(=O)O)c(=O)oc3c2C)c1` was run?
**A.** 9.77%

**Q.** With `O=C(NCCc1ccccc1)c1cc(-c2cccnc2)cnc1NCC1CC1` as the compound, how does the Inhibition read?
**A.** -2.11%

**Q.** For `Cc1cc(Cl)c(S(=O)(=O)N2CCCC2)cc1OCC(=O)NC1CCCCC1`, which Inhibition is on record?
**A.** 2.55%

**Q.** For `O=C(Nc1ccccc1-c1nc2c(C(=O)O)cccc2o1)c1ccccc1`, which Inhibition is on record?
**A.** 1.94%

**Q.** For `COc1ccccc1OCCCCn1c(C2CC2)nc2ccccc21`, which Inhibition is on record?
**A.** 10.24%

**Q.** With `CC(C(=O)Nc1ccc2oc(-c3ccncc3)nc2c1)c1ccccc1` (configuration not stated) as the compound, how does the Inhibition read?
**A.** 10.68%

**Q.** For `CC(C)(C)C(=O)N(CCCCCCN1C[C@H](O)[C@@H](O)[C@H](O)[C@H]1CO)C1CCCCCC1`, which Inhibition is on record?
**A.** 7.47%

**Q.** For `CCOC(=O)c1noc(N)c1-c1ccccc1`, which Inhibition is on record?
**A.** 13.91%

**Q.** How did the Inhibition turn out when `COc1ccc(C2=NCCN2)cc1-c1cn(-c2cccc(C3=NCCN3)c2)nn1.O=C(O)C(F)(F)F.O=C(O)C(F)(F)F` was run?
**A.** 17.32%

**Q.** `O=C(NCc1nnc2n1CCCCC2)c1ccc(-c2ccc(F)cc2)o1` was tested. Which Inhibition did it give?
**A.** 6.05%

**Q.** With `CC(C)C(Oc1cccc2ccccc12)C(=O)O` (configuration not stated) as the compound, how does the Inhibition read?
**A.** 6.53%

**Q.** For `COc1ccc(-c2cncc3ccc(C(=O)NCCCn4ccnc4)nc23)cc1`, which Inhibition is on record?
**A.** 3.32%

**Q.** `Cc1ccc(-c2nc(CN(Cc3ccccn3)C(C)C)cs2)o1` was tested. Which Inhibition did it give?
**A.** 14.74%

**Q.** How did the Inhibition turn out when `CCOc1ccc(-c2nc(NC(=O)CS(=O)(=O)c3ccccc3)sc2C)cc1` was run?
**A.** 8.83%

**Q.** Which Inhibition does the source give for `Cc1nn(C)cc1C(C)Nc1nncc(-c2ccc(C(F)(F)F)cc2)n1` (configuration not stated) here?
**A.** 3.18%

**Q.** Which Inhibition does the source give for `COc1cccc2c(C)nc(N=C(N)N)nc12.O=C(O)C(F)(F)F.O=C(O)C(F)(F)F` here?
**A.** 9.38%

These compounds were tested on Candida albicans. Conditions: 20 µM.

**Q.** Which Inhibition does the source give for `Nc1ccc(C(=O)Nc2ccc(-c3nc4ccccc4o3)cc2)cc1` here?
**A.** 15.1%

**Q.** How did the Inhibition turn out when `Cc1ccc2oc(-c3cc(NC(=O)Cc4ccccc4)ccc3Cl)nc2c1` was run?
**A.** 14.6%

**Q.** How did the Inhibition turn out when `CCc1nc2ccc(C(=O)NCc3ccc4c(c3)OCO4)cn2c1N(C)Cc1cccs1` was run?
**A.** 3.04%

**Q.** For `N#CCN(CCCCN1CCN(c2ccc(F)cc2)CC1)C(=O)OCc1ccccc1`, which Inhibition is on record?
**A.** 2.42%

**Q.** For `COc1cc(-c2cc(-c3ccc(S(C)(=O)=O)cc3)cnc2N)ccc1O`, which Inhibition is on record?
**A.** 3.91%

**Q.** Which Inhibition does the source give for `CCCCc1ccc(NC(=O)Nc2ccc(O[C@H]3CCCC[C@@H]3N(C)c3ccccc3)c(F)c2)cc1` here?
**A.** 1.16%

**Q.** For `CNC(=O)c1nn(C)c2c1C(C)(C)Cc1cnc(Nc3ccc(N4CCN(C)CC4)cc3)nc1-2` [MILCICLIB], which Inhibition is on record?
**A.** 4.83%

**Q.** Which Inhibition does the source give for `COc1ccc(Cn2cnc3c(-c4ccco4)nc(Cl)nc32)cc1` here?
**A.** 6.94%

**Q.** `Cc1cc(NC(=O)c2ccc(S(=O)(=O)N(Cc3ccccc3)C(C)C)cc2)no1` was tested. Which Inhibition did it give?
**A.** 1.89%

**Q.** Which Inhibition does the source give for `O=C1COCc2ccc(Br)cc2N1Cc1ccc(C(F)(F)F)cc1` here?
**A.** 8.78%

**Q.** With `CCn1ncc2c(NC3CCOCC3)c(CNC(=O)c3ccnn3C)c(C)nc21` as the compound, how does the Inhibition read?
**A.** 0.07%

**Q.** How did the Inhibition turn out when `CN1CCN(c2nccc3nc(-c4ccc(F)c(F)c4)[nH]c23)CC1` was run?
**A.** 1.66%

**Q.** For `Cc1nc(-c2ccccn2)nc(NCCc2ccc(S(C)(=O)=O)cc2)c1Cl`, which Inhibition is on record?
**A.** 4.79%

**Q.** Which Inhibition does the source give for `O=C(C1CCN(c2nnnn2-c2ccccc2)CC1)N1CCc2ccccc2C1` here?
**A.** 2.89%

**Q.** How did the Inhibition turn out when `COc1cc2ncnc(NC3CCN(Cc4ccccc4)CC3)c2cc1OC` was run?
**A.** 2.88%

**Q.** For `CC(C)(C(=O)Nc1ccc(F)cc1)n1cc(-c2ccccc2F)cn1`, which Inhibition is on record?
**A.** 7.41%

**Q.** With `Cc1cnc(N2CCN[C@@H](Cc3ccccc3)C2)nc1Oc1ccc(-n2ccnc2)cc1.Cl` as the compound, how does the Inhibition read?
**A.** 2.69%

**Q.** How did the Inhibition turn out when `CC1=Nc2ccc(Cl)cc2C(O)(c2ccc(C)cc2)N1CCN1CCCCC1` (configuration not stated) was run?
**A.** 3.13%

**Q.** Which Inhibition does the source give for `COc1ccc(-c2nnc3ccc(-c4cccc(C(C)C)c4)cn23)cc1OC` here?
**A.** 15%

**Q.** Which Inhibition does the source give for `CN1CCN(c2cc(-c3ccc(F)cc3)nc(-c3ccncc3)n2)CC1` here?
**A.** 3.25%

**Q.** Which Inhibition does the source give for `Cc1cc(C)cc(COc2ccc3c(C)c(CCC(=O)O)c(=O)oc3c2C)c1` here?
**A.** 6.48%

**Q.** Which Inhibition does the source give for `O=C(NCCc1ccccc1)c1cc(-c2cccnc2)cnc1NCC1CC1` here?
**A.** 6.13%

**Q.** With `Cc1cc(Cl)c(S(=O)(=O)N2CCCC2)cc1OCC(=O)NC1CCCCC1` as the compound, how does the Inhibition read?
**A.** 9.11%

**Q.** With `O=C(Nc1ccccc1-c1nc2c(C(=O)O)cccc2o1)c1ccccc1` as the compound, how does the Inhibition read?
**A.** 5.59%

**Q.** How did the Inhibition turn out when `COc1ccccc1OCCCCn1c(C2CC2)nc2ccccc21` was run?
**A.** 1.96%

**Q.** For `CC(C(=O)Nc1ccc2oc(-c3ccncc3)nc2c1)c1ccccc1` (configuration not stated), which Inhibition is on record?
**A.** 3.28%

**Q.** Which Inhibition does the source give for `CC(C)(C)C(=O)N(CCCCCCN1C[C@H](O)[C@@H](O)[C@H](O)[C@H]1CO)C1CCCCCC1` here?
**A.** 0.83%

**Q.** How did the Inhibition turn out when `CCOC(=O)c1noc(N)c1-c1ccccc1` was run?
**A.** 3.66%

**Q.** For `COc1ccc(C2=NCCN2)cc1-c1cn(-c2cccc(C3=NCCN3)c2)nn1.O=C(O)C(F)(F)F.O=C(O)C(F)(F)F`, which Inhibition is on record?
**A.** 2.35%

**Q.** Which Inhibition does the source give for `O=C(NCc1nnc2n1CCCCC2)c1ccc(-c2ccc(F)cc2)o1` here?
**A.** 3.81%

**Q.** Which Inhibition does the source give for `CC(C)C(Oc1cccc2ccccc12)C(=O)O` (configuration not stated) here?
**A.** 8.4%

**Q.** Which Inhibition does the source give for `COc1ccc(-c2cncc3ccc(C(=O)NCCCn4ccnc4)nc23)cc1` here?
**A.** 4.61%

**Q.** How did the Inhibition turn out when `Cc1ccc(-c2nc(CN(Cc3ccccn3)C(C)C)cs2)o1` was run?
**A.** 5.03%

**Q.** For `CCOc1ccc(-c2nc(NC(=O)CS(=O)(=O)c3ccccc3)sc2C)cc1`, which Inhibition is on record?
**A.** 3.16%

**Q.** Which Inhibition does the source give for `Cc1nn(C)cc1C(C)Nc1nncc(-c2ccc(C(F)(F)F)cc2)n1` (configuration not stated) here?
**A.** 3.9%

**Q.** For `COc1cccc2c(C)nc(N=C(N)N)nc12.O=C(O)C(F)(F)F.O=C(O)C(F)(F)F`, which Inhibition is on record?
**A.** 2.56%
